Compound activity from PubChem BioAssay.
CYP2C9 inh – inhibitors of human CYP2C9; P11712; CYP2C9 Supersomes, luciferin-H conversion, luminescence; inhibition, % at 5 µM; 96,000 compounds, 20% hits;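 active means blocking of liver enzyme CYP2C9 beyond about 50% at 5 µM, limit read from the data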
Target sequence (P11712 whole entry, looked up): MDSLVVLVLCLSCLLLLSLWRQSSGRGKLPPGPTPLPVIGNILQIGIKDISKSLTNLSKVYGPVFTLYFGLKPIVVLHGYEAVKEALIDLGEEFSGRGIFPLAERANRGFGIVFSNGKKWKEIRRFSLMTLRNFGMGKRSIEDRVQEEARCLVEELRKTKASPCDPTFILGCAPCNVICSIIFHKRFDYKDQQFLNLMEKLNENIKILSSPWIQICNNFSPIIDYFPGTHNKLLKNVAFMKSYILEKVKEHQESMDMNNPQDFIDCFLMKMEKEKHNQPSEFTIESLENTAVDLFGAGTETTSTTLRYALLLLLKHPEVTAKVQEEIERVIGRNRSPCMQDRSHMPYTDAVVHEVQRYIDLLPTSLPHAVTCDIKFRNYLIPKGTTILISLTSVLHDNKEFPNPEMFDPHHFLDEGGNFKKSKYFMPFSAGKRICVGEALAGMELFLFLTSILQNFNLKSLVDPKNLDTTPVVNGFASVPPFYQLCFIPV
CYP2C9 act – activators of human CYP2C9 | P11712 | recombinant CYP2C9, luciferin-H conversion, luminescence; active compounds read high; factor 1 = untreated enzyme, 0 = blocked | activation factor at 5 µM | 96,000 compounds, 1.4% hits | AID 1024;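 active means activation factor of 2 or more for CYP2C9 at a 5 µM dose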;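 further: 0 = sulfaphenazole-blocked wells and 1 = vehicle-only wells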
Cav3 T inh – blocks human Cav3.2 T-type calcium channel. B-score at 10 µM. 100,000 compounds, 4% hits. O95180. Cav3.2-expressing cells, Fluo-4 calcium fluorescence FDSS; active compounds read low. AID 449739;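 active means single-dose well whose peak fluorescence ratio is a statistical outlier from its plate by either plate-standardised score or position-corrected B-score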
CYP2C19 inhib – inhibitors of human CYP2C19 | P33261 | CYP2C19 Supersomes, luciferin-H EGE luminescence, 30 min | inhibition, % at 5 µM | 96,000 compounds, 21% hits | AID 778;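 active means CYP2C19 inhibition above a set limit at 5 µM in the primary screen, cut at about 50% in these data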;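 further: plate controls were negative control wells for no effect and 2.5 mM tranylcypromine positive control for full effect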
PTK2B oligo ant – Pyk2 (human) oligomerization antagonism. Q293 cells, Pyk2 FERM NanoBiT luminescence; active compounds read low. 99,000 compounds, 0.83% hits. z-score (the deposit names both 25 µM and 10 µM);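 active means Z-score of -3 or lower, scaled per plate to the spread of control and sample wells; inactive means z-score above -3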;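 further: negative z-score means lost luminescence so less FERM oligomerization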
CYP2C19 act – activators of human cytochrome P450 2C19; P33261; recombinant CYP2C19, luciferin-H EGE luminescence; active compounds read high; 0 = fully inhibited enzyme, 1 = untreated enzyme; activation factor at 5 µM; 96,000 tested, under 10 active;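 active means activation factor of at least 2 at 5 µM in the primary screen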;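 further: 0 = wells with 2.5 mM tranylcypromine and 1 = vehicle-only wells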
Starred values were filed as active, the others as inactive; x = no result shown. In the library only some 27% were active in any assay of this set; here they are far more common.

SMILES | CYP2C9 inh | CYP2C9 act | Cav3 T inh | CYP2C19 inhib | PTK2B oligo ant | CYP2C19 act
CCCCCc1nc2sc3c(c2c(=O)n1N)CCC3 | x | x | 0.12 | x | 1.3 | x
Cc1ccc(S(=O)(=O)n2[nH]c(=O)cc2N)cc1 | x | x | 1.5 | x | x | x
CC1CN(C2CCN(C(=O)c3ccccc3Cl)CC2)CC(C)O1 (stereo not drawn) | 1 | 1 | x | 19 | 0.39 | 0.8
COc1ccccc1CN(Cc1cc2cc(C)ccc2[nH]c1=O)Cc1nnnn1CC1CCCO1 (stereo not drawn) | 56* | 0.4 | -2.5 | 24 | -0.43 | 0.8
CC1(C)C(=O)OC(c2ccco2)C(C)(C)C1=O (stereo not drawn) | -2 | 1 | 0.7 | 34 | 0.24 | 0.7
COc1ccc(CSc2nc(C)cc(=O)[nH]2)cc1 | 36 | 0.6 | 0.66 | 32 | -0.17 | 0.7
Cc1ccc(C(=O)Nn2cnc3scc(-c4cccs4)c3c2=O)c(O)c1 | 36 | 0.6 | -3.5* | -10 | -2.3 | 1.1
Cc1nonc1OC(C)CNc1ccc([N+](=O)[O-])cc1 (stereo not drawn) | 63* | 0.4 | -2 | 98* | -0.56 | 0
Cc1cc(NC(=O)CSc2nc3ccc(Cl)cc3[nH]2)no1 | 62* | 0.4 | -0.91 | 40 | -1.1 | 0.6
Clc1ccc(CN2CCN(c3ncnc4scc(-c5cccs5)c34)CC2)cc1 | 29 | 0.7 | -1 | 84* | -1.9 | 0.2
CCn1c(COc2ccc(C)cc2)nnc1SCC(=O)C(C)(C)C | 51* | 0.5 | -0.26 | 50 | 1.4 | 0.5
Cc1c(C(=O)OCC(=O)N2c3ccccc3CC2C)oc2ccccc12 (stereo not drawn) | x | x | x | x | -0.39 | x
CN1CCN(Cc2c(O)ccc3c(-c4ccccc4)cc(=O)oc23)CC1 | 19 | 0.8 | 1.1 | 54* | -0.18 | 0.5
Cc1nc(S(=O)(=O)c2cccc(Cl)c2)nc2c1CCC2 | -173 | 2.7* | x | 10 | 0.95 | 0.9
O=C(OCC(=O)N1CCN(C(=O)c2ccco2)CC1)c1cc(-c2ccccc2)nc2ccccc12 | 76* | 0.2 | -0.12 | 50 | -0.56 | 0.5
C=CCn1c(COc2ccc(Cl)cc2)nnc1SCC(=O)N/N=C/c1ccccc1 | 7 | 0.9 | -3.6 | 11 | 0.09 | 0.9
COc1cccc(Nc2nc(-c3sc(N)nc3C)cs2)c1 | 74* | 0.3 | 1 | 59* | -0.13 | 0.4
CCn1c2ccccc2c2cc(NC(=O)CSc3nnc(-c4cccc(C)c4)o3)ccc21 | 64* | 0.4 | -1.6 | 63* | -0.09 | 0.4
O=C1C(Cc2ccccc2)NC(=S)N1c1ccccc1 (stereo not drawn) | 20 | 0.8 | 0.22 | 48 | 0.76 | 0.5
CC(=O)c1cccc(NC(=O)NC(C)C2CCCO2)c1 (stereo not drawn) | -9 | 1.1 | 0.32 | 1 | 2 | 1
Cc1nc(SCC(=O)Nc2c(C)n(C)n(-c3ccccc3)c2=O)nc(C)c1C | 6 | 0.9 | 0.024 | 11 | -0.25 | 0.9
CSc1nc(Cc2ccc(Cl)cc2)nc2ccccc12 | -6 | 1.1 | -0.43 | -6 | -0.51 | 1.1
Cc1nn(C)c(C)c1S(=O)(=O)N(CC(=O)NCc1cccs1)c1ccc(C(C)C)cc1 | x | x | -0.37 | x | x | x
O=C(c1ccc(Cl)cc1)c1cnc2ccccn12 | 0 | 1 | 0.25 | -7 | -0.94 | 1.1
COc1ccccc1NC(=O)CN1CCCCC1 | 37 | 0.6 | 0.099 | 6 | 0.25 | 0.9
SMILES | CYP2C9 inh | CYP2C9 act | Cav3 T inh | CYP2C19 inhib | PTK2B oligo ant | CYP2C19 act
CCOC(=O)C1Cn2c(nc3c(c2=O)C(C)(C)Cc2ccccc2-3)S1 (stereo not drawn) | 88* | 0.1 | -6.4* | 97* | -1.5 | 0
CCOC(=O)CSc1n[nH]c(NC(=O)c2cccc(C(F)(F)F)c2)n1 | 38 | 0.6 | 0.17 | 41 | 0.99 | 0.6
COc1ccc(-c2nnc3n2N=C(c2cccc(Br)c2)CS3)cc1OC | 44 | 0.6 | 0.77 | 36 | x | 0.6
Cn1c(SC2=CS(=O)(=O)c3ccccc32)nc2ccccc21 | -8 | 1.1 | 2.4 | 10 | -2.1 | 0.9
CCOc1ccccc1OCCCC(=O)N1CCN(S(=O)(=O)c2cccc(F)c2)CC1 | 36 | 0.6 | 0.46 | 75* | -0.05 | 0.3
O=C(c1ccccc1)c1cc(-c2ccccc2)on1 | -13 | 1.1 | -0.1 | 51* | 0.09 | 0.5
Cc1nc(NC(=O)c2ccccc2)sc1-c1csc(NCCc2ccccc2)n1 | 78* | 0.2 | -0.22 | 48 | 0.09 | 0.5
CN1CCC(OC(=O)c2ccc(Br)cc2)CC1 | x | x | 0.49 | x | 0.73 | x
COc1c(C)cc(Br)cc1C(=O)Nc1cccc(NC(=O)c2ccco2)c1 | 83* | 0.2 | -2.5 | 97* | -1.4 | 0
COc1cc(C)c(Br)cc1S(=O)(=O)NCc1ccccc1 | -38 | 1.4 | 0.25 | 65* | 2.4 | 0.3
Cc1nc2nc(C)c(CCC(=O)O)c(C)n2n1 | -7 | 1.1 | -0.83 | 4 | 1.5 | 1
CCOC(=O)c1ccc(NC(=O)CSc2nnc(CNC(=O)c3ccccc3F)o2)cc1 | 40 | 0.6 | -0.62 | 27 | 1.6 | 0.7
COc1cccc(NS(=O)(=O)c2ccc(OC)c(OC)c2)c1 | -88 | 1.9 | 0.28 | 100* | 0.82 | 0
CC(C)(C)NC(=O)C(c1ccc(O)cc1)N(Cc1ccco1)C(=O)Cn1nnc(-c2cccs2)n1 (stereo not drawn) | x | x | -2.7 | x | -0.02 | x
CCOC(=O)C1CCN(S(=O)(=O)c2ccc(Br)c(OCC)c2)CC1 | -13 | 1.1 | -1.6 | 40 | -0.05 | 0.6
O=C(COC(=O)CC12CC3CC(CC(Br)(C3)C1)C2)NC(=O)NCc1ccco1 | 64* | 0.4 | -1.9 | 46 | -0.04 | 0.5
COc1ccc(C(c2nnnn2Cc2ccc(F)cc2)N2CCN(c3ccc(OC)cc3)CC2)cc1 (stereo not drawn) | 50 | 0.5 | x | 38 | -3 | 0.6
CCN(CC)c1ccc(C(=O)Nc2cccc(F)c2)cc1 | 7 | 0.9 | -4.3 | 64* | -1 | 0.4
CCc1nc(N2CCN(Cc3ccc4c(c3)OCO4)CC2)c2oc3ccccc3c2n1 | 51* | 0.5 | 0.042 | 32 | -1 | 0.7
COc1ccc2nc(SCC(=O)NC(C)(C)C)[nH]c2c1 | 66* | 0.3 | -0.16 | 85* | 0.32 | 0.2
Oc1c(C(c2ccccc2)N2CCc3ccccc3C2)sc2ncnn12 (stereo not drawn) | x | x | 0.21 | x | x | x
COc1ccccc1-c1cc(C(=O)Nc2ccccc2SC)no1 | -50 | 1.5 | 0.37 | -12 | -1.5 | 1.1
CCOP(=O)(OCC)c1nc(/C=C/c2ccccc2)oc1NCc1ccccc1 | 36 | 0.6 | x | 56* | -1.7 | 0.4
O=S(=O)(c1ccc(F)c(Cl)c1)N1CCCC1 | -5 | 1 | 1.3 | 54* | 0 | 0.5
COc1cc(OC)cc(-c2nnc(SCc3c(F)cccc3Cl)o2)c1 | 63* | 0.4 | -2.6 | 47 | -1 | 0.5
Cc1ccc(N2CCN(S(=O)(=O)N(C)C)CC2)c(C)c1 | 64* | 0.4 | -0.12 | 86* | x | 0.1
